# Activity calls are given as the source filed them. The calls were made as follows: active = hit-call score of the fitted dose curve at least 0.9, where 1 is the maximum; inactive = score below 0.9.
# Experiment: APR_HepG2_p53Act_24hr: Apredica 24-hour HepG2 Assay for p53 Activation (AID 2282913);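 also: p53 protein immunofluorescence averaged per cell in HepG2 with Hoechst nuclei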
# Settings: high-content imaging, actives raise or lower the signal
# Outline: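 Fluorescence imaging of formaldehyde-fixed HepG2 cells labelled for p53 and with Hoechst, 24 h after dosing (0.39–200 uM, duplicate wells, 0.5% v/v DMSO). Signal fitted in both directions relative to DMSO.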
SMILES,outcome,AC50
O=C1c2c(O)cccc2Cc2cccc(O)c21,inactive,–
CCCCCCCC(=O)OC,inactive,–
CCc1cc(C2=C(C(=O)O)N(c3ccccc3C(F)(F)F)S(=O)(=O)c3ccccc32)cc2c1OCO2,inactive,–
OCC(O)CO,–,0.0391 µM (active)
S=c1[nH]c2ccccc2s1,inactive,–
CCCCCCCCCC[N+](C)(C)[O-],inactive,–
CN(C)CCCN1c2ccccc2Sc2ccc(Cl)cc21,–,28.5 µM (active)
COc1ccc(C(=O)Nc2nc3ccccc3c(NCc3ccccc3)c2C#N)cc1,–,160 µM (active)
CO[C@@H]1COCC[C@@H]1N[C@@H]1CC[C@@](C(=O)N2CCc3ncc(C(F)(F)F)cc3C2)(C(C)C)C1,inactive,–
CS(=O)(=O)c1ccc([C@@H](C[C@H]2CCC(=O)C2)C(=O)Nc2cnccn2)cc1Cl,inactive,–
COc1ccc(OC(F)(F)F)cc1CN[C@H]1CCCN[C@H]1c1ccccc1,–,24.9 µM (active)
Oc1ccc(O)cc1,–,19 µM (active)
CN(C)C(=O)NC1(c2ccccc2)CCN(CC[C@@]2(c3ccc(F)c(F)c3)CN(C(=O)c3ccccc3)CCO2)CC1,inactive,–
CN(C)C(=O)NC1(c2ccccc2)CCN(CCC[C@]2(c3ccc(Cl)c(Cl)c3)CCCN(C(=O)c3ccccc3)C2)CC1,–,14.8 µM (active)
NCCOCCOCCN,–,83.7 µM (active)
CCc1nc(N)nc(N)c1-c1ccc(Cl)cc1,inactive,–
CC(C)(O)c1ccc(CNC(=O)c2cccnc2Oc2ccc(F)cc2)cc1,inactive,–
Nc1nc(Cl)nc2c1ncn2[C@H]1C[C@H](O)[C@@H](CO)O1,–,0.208 µM (active)
CN(C)CCCN(C)CCCN(C)C,inactive,–
Cc1cc(SC2=C(O)C[C@@](CCc3ccc(N)cc3)(C(C)C)OC2=O)c(C(C)(C)C)cc1CO,inactive,–
CCCCc1nc2cccnc2n1Cc1ccc(-c2ccccc2-c2nnn[nH]2)cc1,–,31.1 µM (active)
OCC(CO)n1cnc(-c2ccc(F)cc2)c1-c1ccnc(Oc2ccccc2)n1,inactive,–
c1ccc2occc2c1,inactive,–
CCCCC(CC)COC(=O)CCCCCCCC(=O)OCC(CC)CCCC (centres undefined),inactive,–
CC(C)(C)c1ccccc1,inactive,–
COC(=O)CCC(=O)OC,inactive,–
CCCCC(CC)COP(=O)(OCC(CC)CCCC)OCC(CC)CCCC (centres undefined),–,71.1 µM (active)
COC(=O)CCCC(=O)OC,inactive,–
O=C(O)c1[nH]n(-c2ccc(S(=O)(=O)O)cc2)c(=O)c1N=Nc1ccc(S(=O)(=O)O)cc1,inactive,–
